Screening data from PubChem.
cardiac RTF act – cardiac RTF calcium sensitivity activators, primary screen, biochemical, IANBD-TnC fluorescence, EC20 calcium; Troponin I, cardiac muscle (Homo sapiens) + Troponin T, cardiac muscle (Homo sapiens) + …; IANBD-labeled TnC RTF fluorescence at EC20 calcium; 0% EC20 calcium, 100% full calcium; activation, % at 7.2 µM; 0.24% of 340,000 active;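 active means activation above the mean over all tested compounds plus 3 SD, cut at about 30% in these data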;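 further: rise in fluorescence read as greater calcium sensitivity of cardiac thin filaments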
C-LANA FP – inhibitors of KSHV C-LANA binding to DNA, primary screen, biochemical, fluorescence polarization, FAM-LBS DNA, MBP-C-LANA, single point; Kaposi's sarcoma herpesvirus LANA C-terminal domain (residues 932-1162) DNA binding; 0.078% of 340,000 active; inhibition, % at 9 µM;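 active means highest replicate inhibition at or above 60% at 9 µM, even if other replicates fall short; inactive means all replicates below 60% inhibition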;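 further: 0% = neutral control wells and 100% = 4 µM acridine orange control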
Keap1-Nrf2 PPI – Keap1-Nrf2 protein-protein interaction inhibitors, primary screen, biochemical, fluorescence polarization, single point. Keap1 Kelch-Nrf2 peptide fluorescence polarization, 1536-well. 0.15% of 340,000 active. Kelch-like ECH-associated protein 1 (Homo sapiens), Q14145. inhibition, % at 9.4 µM; in the data active means inhibition above about 12%;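 further: human Keap1 Kelch domain with fluorescein labeled Nrf2 9mer peptide probe; 0% = neutral control wells and 100% = peptide positive control; higher means more block of Keap1 binding to Nrf2 peptide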
Target sequence (Q14145 whole entry, looked up, the tested form may be a part): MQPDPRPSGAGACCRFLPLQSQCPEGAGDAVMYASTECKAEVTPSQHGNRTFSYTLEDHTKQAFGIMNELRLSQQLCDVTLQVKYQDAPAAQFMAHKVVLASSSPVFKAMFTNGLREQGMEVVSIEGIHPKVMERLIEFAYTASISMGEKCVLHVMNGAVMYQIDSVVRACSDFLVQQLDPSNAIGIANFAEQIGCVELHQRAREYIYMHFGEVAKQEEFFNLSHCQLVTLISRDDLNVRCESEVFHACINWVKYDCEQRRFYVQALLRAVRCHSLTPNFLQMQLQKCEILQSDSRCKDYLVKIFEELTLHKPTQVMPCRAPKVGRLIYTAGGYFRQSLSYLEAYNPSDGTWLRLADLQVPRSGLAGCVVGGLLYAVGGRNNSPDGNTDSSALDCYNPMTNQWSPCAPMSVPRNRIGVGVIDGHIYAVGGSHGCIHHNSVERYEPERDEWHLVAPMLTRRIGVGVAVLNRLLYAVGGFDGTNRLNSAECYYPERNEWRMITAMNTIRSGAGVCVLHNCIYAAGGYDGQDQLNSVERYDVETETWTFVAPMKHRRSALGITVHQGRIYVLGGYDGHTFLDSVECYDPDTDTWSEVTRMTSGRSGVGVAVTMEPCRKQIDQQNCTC
RTF Ca sens inh – cardiac RTF calcium sensitivity inhibitors, primary screen, biochemical, IANBD-TnC fluorescence, EC70 calcium. Troponin I, cardiac muscle (Homo sapiens) + Troponin T, cardiac muscle (Homo sapiens) + …. IANBD-labeled cardiac RTF, Ca2+ fluorescence. inhibition, % at 7.15 µM. 0.12% of 340,000 active. AID 493244, 2011;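 active means inhibition above the mean inhibition of all tested compounds plus 3 SD, cut at about 17% in these data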;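 further: assay run at fixed EC70 calcium of 1.6 mM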
An asterisk follows results filed as active. In the library only some 0.5% were active in any assay of this set; here they are far more common.

For CCOc1cc(/C=N/NC(=O)c2ccc(-c3csc(Nc4ccc(C)cc4)n3)cc2)ccc1OCC(=O)O the results were C-LANA FP 2.1 and Keap1-Nrf2 PPI 0.1.
O=C(OCc1ccccc1)N(CCCCN(CCCNCc1ccccc1)C(=O)OCc1ccccc1)CCCNCc1ccccc1 was read as cardiac RTF act 9.2, C-LANA FP -2.1, Keap1-Nrf2 PPI -6.4 and RTF Ca sens inh 0.8.
`O=C(O)c1ccccc1NC(=O)C1CCN(S(=O)(=O)c2cccc3nsnc23)CC1` gave cardiac RTF act -4.5, C-LANA FP 0.3, Keap1-Nrf2 PPI -1.3 and RTF Ca sens inh -2.3.
`NC(=O)c1c(NC(=O)C2COc3ccccc3O2)sc2c1CCN(Cc1ccccc1)C2` (stereo unspecified) gave cardiac RTF act 38.0*, C-LANA FP 23.4, Keap1-Nrf2 PPI -2.0 and RTF Ca sens inh -76.8.
`O=C1c2cccc3c(N4CCCCC4)ccc(c23)C(=O)N1CCO` gave cardiac RTF act 75.6*, C-LANA FP 27.6, Keap1-Nrf2 PPI 7.3 and RTF Ca sens inh -100.7.
Screening CCc1ccc(NC(=O)c2cc(C)no2)cc1 returned cardiac RTF act -0.8, C-LANA FP 0.4, Keap1-Nrf2 PPI 5.0 and RTF Ca sens inh -3.3.
For CCC1(c2ccccc2)NC(=O)N(CC(=O)NCc2ccccc2OC)C1=O (stereo unspecified) the results were cardiac RTF act -9.2, C-LANA FP -0.2, Keap1-Nrf2 PPI 6.9 and RTF Ca sens inh -0.7.
Cn1c(N)c(C(=O)COC(=O)c2cc(S(=O)(=O)N3CCOCC3)ccc2F)c(=O)n(C)c1=O was read as cardiac RTF act -2.2, C-LANA FP -1.9, Keap1-Nrf2 PPI 3.6 and RTF Ca sens inh 3.9.
`Oc1c(Br)cc(/C=N/n2c(-c3ccccc3)n[nH]c2=S)c(O)c1Br` gave cardiac RTF act -2.5, C-LANA FP 24.1, Keap1-Nrf2 PPI 23.6* and RTF Ca sens inh -3.8.
Screening CC(=O)Nc1ccc(N2C(=O)c3cccc4c(O)ccc(c34)C2=O)cc1 returned cardiac RTF act 608.8*, C-LANA FP 36.2, Keap1-Nrf2 PPI 2.3 and RTF Ca sens inh inactive.
COC(=O)c1cccc(NC(=O)Nc2ccc(Cl)cc2)c1 was read as C-LANA FP -2.0 and Keap1-Nrf2 PPI -0.8.
CC(C)(C)n1nnnc1C(c1cccc(C#N)c1)N1CCN2CCCC2C1 (stereo unspecified) was read as cardiac RTF act 3.7, C-LANA FP 1.0, Keap1-Nrf2 PPI 3.2 and RTF Ca sens inh 0.7.
`O=C(Nc1ccccc1F)C(=Cc1sc(N2CCOCC2)nc1-c1ccccc1)C(=O)Nc1ccccc1F` gave cardiac RTF act 30.4*, C-LANA FP 53.8, Keap1-Nrf2 PPI -7.3 and RTF Ca sens inh -9.2.
S=c1c2c(nc3nc[nH]n13)CCC2 was read as cardiac RTF act 1.7, C-LANA FP 62.8*, Keap1-Nrf2 PPI -2.2 and RTF Ca sens inh -11.6.
Screening Cc1ccc(/C=C2/NC(=O)N(Cc3ccccc3F)C2=O)s1 returned cardiac RTF act 34.5*, C-LANA FP 16.0, Keap1-Nrf2 PPI -1.3 and RTF Ca sens inh -72.1.
O=C(NCCCC1CCCC1)C1CCC(=O)N(Cc2ccc(Cl)cc2)C1 (stereo unspecified) was read as cardiac RTF act -7.4, C-LANA FP -0.1, Keap1-Nrf2 PPI -1.2 and RTF Ca sens inh -1.1.
For O=C(NCC(c1ccco1)N1CCCCC1)c1cccnc1 (stereo unspecified) the results were cardiac RTF act -1.5, C-LANA FP 1.3, Keap1-Nrf2 PPI -4.7 and RTF Ca sens inh -10.3.
O=C(OCCN1C(=O)c2cccc3c(N4CCOCC4)ccc(c23)C1=O)c1ccccc1Cl was read as cardiac RTF act 112.3*, C-LANA FP 48.5, Keap1-Nrf2 PPI 54.8* and RTF Ca sens inh -95.4.
CC(=O)c1ccc(C(=O)Nc2sc3c(c2C(N)=O)CCN(Cc2ccccc2)C3)cc1 was read as cardiac RTF act 102.3*, C-LANA FP 8.7, Keap1-Nrf2 PPI -4.0 and RTF Ca sens inh -160.5.
C=CCOC(=O)c1cc(-c2ccc(/C=C3\C(=O)NC(=O)C(C#N)=C3C)o2)ccc1Cl was read as cardiac RTF act -11.8, C-LANA FP 80.6*, Keap1-Nrf2 PPI 3.1 and RTF Ca sens inh -4.6.
Cc1cc(C(=O)O)ccc1-c1ccc(/C=C2\SC(=O)N(CC(=O)Nc3ccc4c(c3)OCO4)C2=O)o1 was read as cardiac RTF act 46.0*, C-LANA FP 10.5, Keap1-Nrf2 PPI 13.5* and RTF Ca sens inh -1.6.
CCCCCOc1ccc(C2C(C(=O)c3ccc(C)o3)=C(O)C(=O)N2c2cc(C)on2)cc1 (stereo unspecified) was read as cardiac RTF act 0.4, C-LANA FP 0.4, Keap1-Nrf2 PPI -4.6 and RTF Ca sens inh 2.3.
Screening COC(=O)c1ccccc1-c1c2ccc(=N)cc-2oc2cc(N)ccc12 returned cardiac RTF act active and Keap1-Nrf2 PPI active.
Screening CCCCC(=O)Nc1ccc(C(=O)Nc2ccc(OC)cc2[N+](=O)[O-])cc1 returned cardiac RTF act 80.9*, C-LANA FP 0.9, Keap1-Nrf2 PPI -3.3 and RTF Ca sens inh -70.0.
Screening Cc1cc(Cl)ccc1NNC(=O)c1cccs1 returned cardiac RTF act 5.2, C-LANA FP 0.3, Keap1-Nrf2 PPI -4.3 and RTF Ca sens inh 1.2.
`Cn1c(CNC(=O)c2ccco2)nnc1SCCOc1ccccc1` gave cardiac RTF act -3.4, C-LANA FP 2.2, Keap1-Nrf2 PPI 1.2 and RTF Ca sens inh 5.4.
Screening C=CCN1C(=O)c2cccc3c(N4CCCCC4)ccc(c23)C1=O returned cardiac RTF act 73.9*, C-LANA FP 6.6, Keap1-Nrf2 PPI -0.1 and RTF Ca sens inh -60.3.
CC(C)N(C)Cc1nnnn1CC(=O)N(C)Cc1ccc(F)cc1 was read as cardiac RTF act 6.3, C-LANA FP 0.1, Keap1-Nrf2 PPI 4.8 and RTF Ca sens inh -6.4.
COc1cccc(/C=N/c2nc3ccccc3[nH]2)c1O was read as cardiac RTF act 186.7*, C-LANA FP 2.6, Keap1-Nrf2 PPI -1.2 and RTF Ca sens inh 4.0.
Screening CN(C)c1ccc(N=Cc2nc(-c3ccccc3)oc2O)cc1 returned cardiac RTF act 45.2*, C-LANA FP 6.4, Keap1-Nrf2 PPI -3.2 and RTF Ca sens inh -24.3.
Cn1ncc(Cl)c1C(=O)N1CCN(c2ccc(Cl)c(Cl)c2)CC1 was read as cardiac RTF act -2.3, C-LANA FP 3.2, Keap1-Nrf2 PPI -1.1 and RTF Ca sens inh -0.6.
Oc1c(Br)cc(/C=N/n2c(-c3ccccc3)n[nH]c2=S)cc1Br was read as cardiac RTF act 0.9, C-LANA FP -6.9, Keap1-Nrf2 PPI -3.5 and RTF Ca sens inh -0.3.
CCN(CC)c1ccc(/C=c2\sc3nc4ccccc4n3c2=O)c(O)c1 was read as cardiac RTF act 53.2*, C-LANA FP 2.1, Keap1-Nrf2 PPI -7.9 and RTF Ca sens inh -81.2.
